Data taken from PubChem BioAssay (NCATS).
Values joined by “and” are separate entries in the source; they are usually repeats but may differ in a detail not shown here. Equal entries are not always repeated. Inconclusive results are not listed. Unmarked numbers belong to inactive results. Active and inactive are the calls of the source. Calls come from the whole dose curve; as a rule, active = well fitted cell-killing curve with a large enough effect; inconclusive = small, poorly fitted or top-dose-only effect, or effect the other way; inactive = no such curve, though single readings can be large or run the other way.

Experiments:
[1] = Viability qHTS for spleen associated tyrosine kinase inhibitor (SYKi) naive MV4-11 cells (AID 1963823); settings: MV4-11 AML viability, CellTiter-Glo luminescence, 72 h; series mostly up to 45 µM; note: nearly all actives have a fitted effect of over 40% in size
How it was run: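 qHTS, SYK inhibitor-naive MV4-11; 500 cells/well; 72 hr compound exposure, 37 C; CellTiter-Glo added, 10 min RT; luminescence read.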

[2] = Viability qHTS for spleen associated tyrosine kinase inhibitor (SYKi) drug resistant MV4-11 cells (AID 1963824); settings: SYKi-resistant MV4-11 viability, CellTiter-Glo, 72 h; series mostly up to 45 µM; note: nearly all actives have a fitted effect of over 35% in size
How it was run: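 SYK inhibitor-resistant MV4-11 AML cells, 500 per well, added to predispensed compounds and incubated 72 hr at 37 C, 5% CO2. Viability measured by CellTiter-Glo luminescence after 10 min at room temperature.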
Potency is the fitted concentration of half-maximal effect.

Structure (SMILES)	Potency [1]	Potency [2]	viability (% of control) [1]	viability, % of control [2]
N#CC1C(=O)Nc2scc(-c3ccc(-c4ccccc4O)cc3)c2C1=O (stereo not given)	inactive	inactive		
O=C(/C=C/c1ccc(O)cc1)OCC1=C[C@@H](O)[C@@H]2C=CO[C@@H](O[C@@H]3O[C@H](CO)[C@@H](O)[C@H](O)[C@H]3O)[C@H]12	inactive	inactive		
C[C@@H]1O[C@@H](O[C@H]2[C@H](O[C@H]3CC[C@@]4(C)C(CC[C@]5(C)C4CC=C4C6CC(C)(C)CC[C@]6(C(=O)O[C@@H]6O[C@H](CO[C@@H]7O[C@H](CO)[C@@H](O[C@@H]8O[C@@H](C)[C@H](O)[C@@H](O)[C@H]8O)[C@H](O)[C@H]7O)[C@@H](O)[C@H](O)[C@H]6O)CC[C@]45C)[C@]3(C)CO)OC[C@H](O)[C@@H]2O)[C@H](O)[C@H](O)[C@H]1O (stereo not given in full)			69.6% [at 9.25 µM]	88.1% [at 9.25 µM]
C=C[C@@]12COC(=O)C(=C)C1[C@@H](O)[C@H](C(=C)C(=O)OC)[C@@H](OC(=O)C(=C)CO)C2 (stereo not given in full)	1.78 µM (active)	1.59 µM (active)		
N#CCC(C1CCCC1)n1cc(-c2ncnc3[nH]ccc23)cn1 (stereo not given)	10.3 µM (active)	10.3 µM (active)		
C=C1C(=O)O[C@H]2C1CCC(C)=C1C(=O)C=C(C)[C@@]12O (stereo not given in full)	7.31 µM (active)	8.2 µM (active)		
CC/C=C/C=C/C1(C)OC(CC(CO)OC)=CC1=O (stereo not given)	20.6 µM (active)	23.1 µM (active)		
O=C(CC1CC(c2ccc(F)cc2F)=NO1)N1CCOCC1 (stereo not given)	inactive	inactive		
C/C=C/C=C/C=C/C(=O)O[C@@H]1[C@@H](OC)C2=C(C(=O)N(C(C)C(=O)O)C2)[C@@]2(C)CCCC(C)(C)[C@H]12 (stereo not given in full)	inactive	inactive		
COC(=O)c1ccc(=O)c2nc3/c(=C/O)c(O)cc(=O)c3[nH]c12	inactive	inactive		
CC(C)=C[C@@H]1[C@H](CO[C@@H]2O[C@H](CO)[C@@H](O)[C@H](O)[C@H]2O)C1(C)C	7.18 µM (active)	4.53 µM (active)		
COc1cc(OC)c(C(=O)/C=C/c2ccccc2)c2c1C=CC(C)(C)O2	10.3 µM (active)	5.17 µM (active)		
Cc1ccc(NC(=O)c2ccc(CN3CCNCC3)cc2)cc1Nc1nccc(-c2cccnc2)n1	9.2 µM (active) and 16.6 µM (active)	9.2 µM (active) and 16.6 µM (active)		
C=C1CCC2C(C)(C)C(O)CCC2(C)C1CCC(C)CCO (stereo not given)	9.04 µM (active)	12.8 µM (active)		
Cc1cc(-c2ncc(-c3cccnc3)cc2/C=C/c2ccccc2)cnc1-c1cccnc1	inactive	inactive		
CC1(C)CC[C@]2(C(=O)O[C@@H]3O[C@H](CO)[C@@H](O)[C@H](O)[C@H]3O)CC[C@]3(C)C(=CCC4[C@@]5(C)C[C@@H](O)[C@H](O)[C@](C)(C=O)C5CC[C@]43C)[C@@H]2[C@@H]1O (stereo not given in full)	inactive	inactive		
C=C(C)[C@@H]1CC[C@]2(C(=O)O)CC[C@]3(C)C(CCC4[C@]5(C)C(CC[C@]43C)C(C)(C)[C@@H](O)[C@@H]5C(=O)O)C12 (stereo not given in full)	inactive	inactive		
C[C@@H]1C(=O)O[C@H](C)[C@H]1C[C@@H](O)[C@](C)(O)[C@H]1CC[C@@]2(O)C3=CC(=O)[C@@H]4C[C@@H](O)[C@@H](O)C[C@]4(C)C3CC[C@]12C (stereo not given in full)	inactive	inactive		
COCC1OC(OC(C)(C)C2CCC3(C)C=C(C4CCC5C4(C)CC(O)C4OC(C(C)(C)OC6OC(CO)C(O)C(O)C6NC(C)=O)CCC45C)CCC3O2)C(NC(C)=O)C(O)C1O (stereo not given)			92.4% [at 9.25 µM]	108% [at 9.25 µM]
CCN(CC)CCNc1ccc2ncn3c4ccc(O)cc4c(=O)c1c23	0.164 µM (active)	0.291 µM (active)		
Cc1cc(C)c(-c2csc(NC(=O)c3ccccc3)n2)c(C)c1	6.51 µM (active)	11.6 µM (active)		
CC1CCC2C(C(=O)O)=CC3(O)CC(C)(C)CC123 (stereo not given)	inactive	inactive		
CC(C)(O)c1ccc2c(c1)C(=O)C[C@H]1[C@](C)(C(=O)O)CCC[C@]21C	inactive	inactive		
CCCCCCOc1cc2c(cc1N(C)c1ncc(C(=O)O)cn1)C(C)(C)CCC2(C)C	23.1 µM (active)	6.51 µM (active)		
O=C(OCC1=C[C@@H](O)[C@@H]2C=CO[C@@H](O[C@@H]3O[C@H](CO)[C@@H](O)[C@H](O)[C@H]3O)[C@H]12)c1ccc(O)cc1	inactive	inactive		
